Out of some 1,100 compounds screened, fewer than 10 were called active. About 6% were inconclusive and are not listed. Not all results are given here. Unmarked numbers belong to inactive results. Calls follow the shape of the dose curve; as a rule, active = well fitted cell-killing curve with a large enough effect; inconclusive = small, poorly fitted or top-dose-only effect; inactive = flat fitted curve, though single readings scatter.
experiment: qHTS of Nrf2 Activators: Hit Validation in Cytotox Assay; details: Cell viability counter-screen for Nrf2 activator hits; series mostly up to 46.1 µM; activity change, negative = cytotoxicity: at the top concentration;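 also: compound exposure lasted 24 hours before the ATP readout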; as to activity change, negative = cytotoxicity: 0% is about no effect
Text: Many diseases have some form of oxidative stress injury and ties to inflammation, causing a host of problems for the patient. The antioxidant response element (ARE) plays an important role in alleviating the harmful effects of oxidative stress. The antioxidant response element (ARE) is a transcriptional regulatory element involved in the activation of genes coding for a number of antioxidant proteins and detoxifying enzymes. These enzymes work in concert to protect tissues from oxidative insults and chemical toxicities in human hepatocytes and immune cells. The protective effects of ARE activation are primarily triggered through Nrf2 (NF-E2-related factor) binding to and activating AREs. It is known that Nrf2 controls the production of over 250 antioxidant and detoxification proteins (Hu et al., 2006), thereby protecting tissues by increasing cellular antioxidant content and suppressing inflammatory signaling pathways. The transcription factor Nrf2 is a central link between oxidative chemicals, such as phenolic antioxidants and electrophilic compounds, and the activation of ARE. Nrf2 levels are constitutively low as a consequence of its interaction with Keap1, which targets its degradation (Zipper and Mulcahy, 2002). Electrophiles react with key cysteine residues in Keap1, releasing Nrf2 and allowing its translocation to the nucleus. Once within the nucleus, Nrf2 complexes with coactivators such as p300, and binds to the AREs to induce gene transcription of cytoprotective enzymes, resulting in the prevention of toxicity. Activation of Nrf2 protects tissues by increasing cellular antioxidant content and suppressing inflammatory signaling pathways. Identifying novel and potent Nrf2 activators by using the AREc32 cell line to detect ARE activation by small molecules will lead to the identification and development of probes to study protective pathways in multiple tissues. These specific probes are essential to study the ARE pathway, and eventually to determine whether this pathway does activate genes that could protect against a host of diseases, including cardiovascular diseases, obesity, diabetes, Alzheimer's, and Parkinson's disease.
This project's aim is to identify novel and potent Nrf2 activators by using the AREc32 cell line to detect ARE activation by small molecules, which will lead to the identification and development of probes to study the ARE pathway. Cytotoxic compounds are flagged as active, and inactivity is desired in this assay.
NIH Chemical Genomics Center [NCGC]
NIH Molecular Libraries Probe Centers Network [MLPCN]
Assay Submitter (PI): Curtis Klaassen, University of Kansas Medical Center
Cell viability after compound treatment was measured using a luciferase-coupled ATP quantitation assay (CellTiter-Glo, Promega) in AREc32_fluc cells. The change of intracellular ATP content indicates the number of metabolically competent cells after compound treatment. AREc32_fluc cells were harvested from T225 flask and resuspended in phenol red free OPTI-MEM medium with 5% FBS. Then 5 microL of 200,000 cells/ml resuspended cells was dispensed into each well of white, solid bottom, 1536-well tissue culture-treated plates using a Multidrop Combi dispenser. After overnight culture at 37 degrees C with 5% CO2, a total of 23 nL of compounds at 7 selected concentrations from the cherry pick or positive control (40 uM stock of CDDO-IM and 2 mM of tBHQ) in DMSO was transferred to each well of the assay plate using a pintool (Kalypsys, San Diego, CA), and the plates were further incubated at 37 degrees C with 5% CO2 for 24 hours. After that, 4 microL of CellTilter-GloTM luminescent substrate mix (Promega) was added to each well. The plate was incubated at room temperature for 30 minutes. The plates were measured on a ViewLux plate reader (PerkinElmer) with clear filter.
Potency is read from the fitted curve at half-maximal effect.

| SMILES | activity change, negative = cytotoxicity [%] | Potency |
| --- | --- | --- |
| COc1ccc(C(C#N)=C2C=CC(=NO)C=C2)cc1 | -1.04 | – |
| C=C(NC(=O)C(=C)NC(=O)c1csc(C2=NC3c4csc(n4)C4NC(=O)c5csc(n5)C(C(C)(O)C(C)O)NC(=O)C5CSC(=N5)/C(=C/C)NC(=O)C(C(C)O)NC(=O)c5csc(n5)C3(CC2)NC(=O)C(C)NC(=O)C(=C)NC(=O)C(=C)NC(=O)C(C(C)C)NC2C=Cc3c(C(C)O)cc(nc3C2O)C(=O)OC4C)n1)C(N)=O (configuration not stated) | -14.5 | – |
| O=c1oc2ccccc2nc1/C=C(\O)c1ccc(Br)cc1 | -1.91 | – |
| COc1ccc(OC)c(C=C2CCc3ccccc3C2=O)c1 | 1.45 | – |
| Cn1c(/N=C(\N)c2ccccc2)nc2ccccc21 | -3.63 | – |
| O=C(Nc1nnc(-c2cccs2)s1)c1cccc(F)c1 | 7.96 | – |
| O=[N+]([O-])c1ccc(/C=N/Nc2ccc3ccccc3c2)o1 | -19.5 | – |
| Cc1nn2c(-c3ccco3)nnc2c2ccccc12 | 6.15 | – |
| CC(C)C(=O)Nc1nnc(-c2ccco2)s1 | 6.12 | – |
| NC(=O)c1oc2ccccc2c1NC(=O)c1ccccc1 | 1.78 | – |
| Clc1ccccc1C=NNc1ccccn1 | 0.451 | – |
| Brc1ccc(-c2csc(N/N=C/c3ccco3)n2)cc1 | 8.79 | – |
| Cc1ccccc1NC(=O)/C(C#N)=C/c1ccsc1 | 0.178 | – |
| O=c1[nH]c(/C=C/c2ccccc2[N+](=O)[O-])nc2ccccc12 | 0.48 | – |
| COc1ccc2oc3cc(Cl)ccc3c(=O)c2c1 | -1.78 | – |
| N#C/C(=C(/O)c1ccc(Br)s1)c1nc2ccccc2[nH]1 | -1.87 | – |
| Oc1ccc2ccccc2c1N=Nc1ccccn1 | – | 5.17 µM (active) |
| CCOC(=O)c1c(NC(=O)/C=C/c2ccc(C)o2)sc(C)c1C | 4.84 | – |
| Cc1ccc(-c2nc3cccnc3s2)cc1NC(=O)c1ccco1 | -5.81 | – |
| CC1(C)CC[C@]2(C(=O)n3ccnc3)CC[C@]3(C)[C@H](C(=O)C=C4[C@@]5(C)C=C(C#N)C(=O)C(C)(C)[C@@H]5CC[C@]43C)[C@@H]2C1 | – | 8.2 µM (active) |
| O=c1nc2c(-c3ccccc3F)n[nH]n2c2ccccc12 | -3.43 | – |
| CC(=O)c1ccccc1NC(=O)COC(=O)/C=C/c1ccc(C)o1 | 11.2 | – |
| Cc1ccc(O)c(NC(=O)c2cccc(NC(=O)c3ccco3)c2)c1 | 2.1 | – |
| c1ccc(-c2cnc(-c3ccccc3)nn2)cc1 | -0.44 | – |
| Cc1ccc(-c2nc(NCc3ccco3)c3ccccc3n2)cc1 | -1.85 | – |
| O=C(Oc1cccc(-c2cnc3ccccc3n2)c1)c1ccco1 | -1.91 | – |

| SMILES | activity change, negative = cytotoxicity [%] | Potency |
| --- | --- | --- |
| Nc1nonc1N/N=C/c1c(O)ccc2ccccc12 | 8.84 | – |
| Clc1ccc(C=Cc2ccccn2)cc1 | 1.25 | – |
| O=C(/C=C/Nc1ccc(F)c(Cl)c1)c1ccco1 | -0.863 | – |
| Cc1nn2c(-c3ccccc3)nnc2c2ccccc12 | 2.1 | – |
| Cc1cccc(NC(=O)Nc2ccccc2[N+](=O)[O-])n1 | 5.2 | – |
| O=C(Nc1cc(-c2nc3ncccc3o2)ccc1Cl)c1ccco1 | 11 | – |
| c1ccc(C2=Nn3c(nnc3-c3ccco3)SC2)cc1 | 6.11 | – |
| O=c1oc2ccc(Cl)cc2nc1/C=C(\O)c1cccs1 | -4.12 | – |
| CCc1c(C)sc(NC(=O)c2ccco2)c1C#N | 12.1 | – |
| CCN(C(=O)Cn1nnc2sc(-c3ccccc3)cc2c1=O)c1cccc(C)c1 | -9.78 | – |
| O=C(Nc1cc2nn(-c3ccccc3)nc2cc1Cl)c1ccco1 | 5.66 | – |
| Cc1ccc(-c2cc(C(F)(F)F)c(C#N)c(SCCC#N)n2)o1 | 6.99 | – |
| COc1ccc(-c2nnc3c4ccccc4c(C)nn23)cc1 | 4.5 | – |
| Cc1nn(-c2ccc3ccccc3c2)c(=O)c2ccccc12 | 4.52 | – |
| O=C(Nc1cccc([N+](=O)[O-])c1)c1[nH]ncc1Cl | -11.2 | – |
| O=C(CSc1ccc(-c2ccco2)nn1)N1CCCCCC1 | 0.45 | – |
| CN(C)CCN(C(=O)/C=C/c1cccs1)c1nc2ccc(F)cc2s1 | -13.7 | – |
| O=C(NC(=S)Nc1cnc2ccccc2c1)c1ccccc1 | -0.119 | – |
| O=C(Nc1nc(=O)c2ccccc2s1)c1ccccc1 | -18.4 | – |
| COC(=O)c1ccc2nc(-c3ccc(F)cc3)c(CC3CCCCC3)n2c1 | -1.86 | – |
| Cc1cc(C)c2c(N)c(C(=O)c3ccc(Br)cc3)oc2n1 | -19.8 | – |
| O=c1[nH]c(SCc2cccc([N+](=O)[O-])c2)nc2[nH]ncc12 | 0.58 | – |
| Cc1ccc(Cn2c(/C=C/c3ccco3)nc3ccccc32)cc1 | -21.8 | – |
| COc1ccccc1NC(=O)/C=C\c1ccco1 | 2.45 | – |
| COc1ccc(Cl)cc1NC(=O)C1COc2ccccc2O1 (configuration not stated) | 4.89 | – |
| O=C(Nc1nccc(-c2cccs2)n1)c1cccs1 | -1.81 | – |

| SMILES | activity change, negative = cytotoxicity [%] | Potency |
| --- | --- | --- |
| O=C(NCC1CCCO1)c1ccc([N+](=O)[O-])o1 (configuration not stated) | -12.8 | – |
| N/C(=N\OC(=O)c1cc(Cl)ccc1Cl)c1cccnc1 | -4.62 | – |
| Brc1cc(Br)c2nc(-c3cccs3)ccc2c1 | 5.71 | – |
| CC(=O)Nc1ccc(N=Nc2ccccc2)cc1[N+](=O)[O-] | -3.62 | – |
| Cc1ccc(C)c(/C=N/Nc2ccccn2)c1 | 9.8 | – |
| COc1ccc(Cl)cc1C(=O)O/N=C(\N)c1ccccn1 | -3.19 | – |
| CC(=NNc1ccc2ccccc2n1)c1ccccc1O | -19.7 | – |
| CC(=O)c1sc2nc(-c3cccs3)cc(C(F)(F)F)c2c1N | -2.42 | – |
| CCOC(=O)c1ccccc1N/C=C/C(=O)c1ccccc1 | 1.71 | – |
| N#C/C(=C\c1ccccc1)c1ccccn1 | -2.49 | – |
| O=[N+]([O-])c1ccc(NN=Cc2ccco2)nc1 | 10.9 | – |
| N#C/C(=C\c1ccc([N+](=O)[O-])o1)c1nc2ccccc2[nH]1 | – | 20.6 µM (active) |
| O=C(Nc1ccccc1C(=O)NCCc1ccccc1)c1ccco1 | 5.2 | – |
| NC(=S)NN=C1CSSC1 | -21.6 | – |
| O=C1COc2ccc(C(=O)COC(=O)/C=C/c3ccco3)cc2N1 | -0.414 | – |
| N#C/C(=C(/O)c1ccco1)c1nc2ccccc2[nH]1 | -1.76 | – |
| O=C(Nc1ccccc1)N1CCn2c1nc1ccccc12 | 2.76 | – |
| O=[N+]([O-])c1ccc(Cl)cc1N/N=C/c1ccncc1 | 6.03 | – |
| S=c1nc(-c2ccccc2)[nH]c2ccc(Br)cc12 | 8.86 | – |
| C/C(=N/NC(=O)CNC(=O)/C=C/c1ccco1)c1ccc(Cl)cc1 | -4.27 | – |
| Cn1c(SCC(=O)N/N=C/C=C\c2ccco2)nc2ccccc21 | 2.39 | – |
| O=C1Nc2ccccc2SC1=Cc1ccccc1 | 1.37 | – |
| CC(C)c1ccc(NC(=O)c2sccc2-n2cccc2)cc1 | -13.6 | – |
| O=C(NC(=S)Nc1ccccc1O)c1ccccc1Cl | 8.07 | – |
| Clc1nc2sccn2c1/C=N/n1cnc2ccccc21 | 6.23 | – |

From PubChem BioAssay AID651595 (National Center for Advancing Translational Sciences (NCATS), 2012)
